For some of these results: Results with a measured potency or affinity are listed apart.

What all share (parameters): scale not given: direction of the effect not stated beside the values
Assay [1] concerns the target Protein translocase subunit SecA (Escherichia coli (strain K12)) (UniProt P10408). The assay is described as follows: Assay to Identify E. coli SecA ATPase Inhibitors. The format is functional. As to conditions: 30 µM.
Assay [2] deals with T1, Ubiquitin-activating enzyme e1, putative (Leishmania donovani (strain BPK282A1)) (UniProt E9BSI1).
T1 sequence (whole entry): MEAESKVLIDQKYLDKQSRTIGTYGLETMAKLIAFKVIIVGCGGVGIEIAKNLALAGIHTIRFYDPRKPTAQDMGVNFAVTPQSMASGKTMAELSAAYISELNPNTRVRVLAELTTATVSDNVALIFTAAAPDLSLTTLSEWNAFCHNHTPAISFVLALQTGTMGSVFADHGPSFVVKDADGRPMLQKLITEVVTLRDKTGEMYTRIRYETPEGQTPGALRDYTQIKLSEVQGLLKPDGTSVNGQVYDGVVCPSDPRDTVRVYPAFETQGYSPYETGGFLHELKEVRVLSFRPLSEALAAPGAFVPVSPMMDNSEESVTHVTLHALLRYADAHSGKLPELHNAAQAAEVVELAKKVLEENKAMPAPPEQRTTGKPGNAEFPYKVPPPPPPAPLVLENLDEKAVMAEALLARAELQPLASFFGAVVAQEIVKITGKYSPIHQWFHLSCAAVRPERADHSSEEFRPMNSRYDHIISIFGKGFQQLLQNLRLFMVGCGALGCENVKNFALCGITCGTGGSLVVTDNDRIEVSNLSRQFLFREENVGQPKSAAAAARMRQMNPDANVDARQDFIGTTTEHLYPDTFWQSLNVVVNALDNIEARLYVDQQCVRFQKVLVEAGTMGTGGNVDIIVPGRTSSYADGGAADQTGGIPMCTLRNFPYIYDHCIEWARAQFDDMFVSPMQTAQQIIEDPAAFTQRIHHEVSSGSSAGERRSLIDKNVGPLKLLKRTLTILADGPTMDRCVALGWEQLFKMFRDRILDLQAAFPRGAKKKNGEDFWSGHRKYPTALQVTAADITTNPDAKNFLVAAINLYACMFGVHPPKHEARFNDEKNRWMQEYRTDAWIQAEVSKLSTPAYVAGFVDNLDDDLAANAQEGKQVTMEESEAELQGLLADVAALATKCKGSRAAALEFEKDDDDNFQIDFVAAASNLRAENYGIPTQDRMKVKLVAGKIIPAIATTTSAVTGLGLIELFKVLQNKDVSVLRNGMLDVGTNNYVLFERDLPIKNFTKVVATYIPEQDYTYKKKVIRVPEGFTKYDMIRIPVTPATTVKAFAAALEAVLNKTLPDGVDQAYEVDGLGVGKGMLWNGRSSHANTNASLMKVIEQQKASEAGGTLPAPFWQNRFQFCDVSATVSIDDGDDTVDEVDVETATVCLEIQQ
Kind of assay: Leishmania donovani Ubiquitin Activating Enzyme (LdE1). As to conditions: 30 µM. In kind it is functional.

Assay [3] addresses AMP-activated protein kinase, AMPK (Homo sapiens) (UniProt P54646+O43741+P54619+Q9UGJ0+Q9Y478+Q13131+Q9UGI9). Kind of assay: AMP-dependent Kinase enzyme assay. An in vitro enzyme assay that detects ADP turnover that is directly proportional to AMPK activity. This uses naive AMPK that is activated during the assay with MK-8722. In kind it is functional. To be noted: 30 µM.
Assay [4] addresses Sialic acid-binding Ig-like lectin 9 (Homo sapiens) (UniProt Q9Y336). The assay is described as follows: Hs-Siglec9 ALPHAscreen SOP 20170721. As to conditions: 10 µM.
A further assay deals with Trypanosoma cruzi. Kind of assay: Trypanosoma cruzi phosphomannomutase and mannose-1-phosphate guanylyltransferase assay. In kind it is functional. To be noted: 10 µM.
Assay [5] addresses T2, Arginase-2, mitochondrial (Homo sapiens) (UniProt P78540).
T2 sequence (whole entry): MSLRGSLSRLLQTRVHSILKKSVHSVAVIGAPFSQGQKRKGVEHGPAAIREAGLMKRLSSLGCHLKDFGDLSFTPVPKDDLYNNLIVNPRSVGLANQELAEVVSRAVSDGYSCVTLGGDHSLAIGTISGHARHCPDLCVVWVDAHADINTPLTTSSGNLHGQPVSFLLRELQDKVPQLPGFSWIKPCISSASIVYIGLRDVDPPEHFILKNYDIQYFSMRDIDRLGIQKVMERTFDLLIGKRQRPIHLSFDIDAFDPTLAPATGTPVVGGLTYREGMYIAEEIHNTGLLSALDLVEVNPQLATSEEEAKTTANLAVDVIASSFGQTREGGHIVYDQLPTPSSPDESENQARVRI
Kind of assay: in vitro enzyme assay to detect the production of urea directly proportional to the activity of Arginase II. Further: in the data most compounds retested in dose-response had high values. The format is functional. As to conditions: 33.3 µM.

Assay [6] deals with T3, Proteasome subunit beta (Trypanosoma cruzi) (UniProt O96673).
T3 sequence (whole entry): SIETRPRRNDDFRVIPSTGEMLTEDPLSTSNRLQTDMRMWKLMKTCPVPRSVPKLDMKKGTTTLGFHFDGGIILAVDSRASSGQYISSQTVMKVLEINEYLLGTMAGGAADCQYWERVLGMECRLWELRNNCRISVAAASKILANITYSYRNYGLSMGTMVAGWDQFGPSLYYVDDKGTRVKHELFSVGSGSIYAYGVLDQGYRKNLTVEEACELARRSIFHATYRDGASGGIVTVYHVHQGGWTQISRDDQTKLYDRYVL
The assay is described as follows: Trypanosoma cruzi proteasome chymotrypsin-like activity (TcProtChymo) assay. Further: in the data most compounds retested in dose-response had high values. To be noted: 9.37 µM. In kind it is functional.

The species named for a further assay is Homo sapiens. The assay is described as follows: To identify inhibition of the IFN signalling (Jak-Stat) pathway via expression of an eGFP reporter gene under the control of an IFN-stimulated response element (ISRE) containing MxA promoter. In kind it is functional. To be noted: 30 µM.
Assay [7] addresses T4, Tyrosyl-tRNA synthetase, putative (Trypanosoma cruzi (strain CL Brener)) (UniProt Q4DSP6).
T4 sequence (whole entry): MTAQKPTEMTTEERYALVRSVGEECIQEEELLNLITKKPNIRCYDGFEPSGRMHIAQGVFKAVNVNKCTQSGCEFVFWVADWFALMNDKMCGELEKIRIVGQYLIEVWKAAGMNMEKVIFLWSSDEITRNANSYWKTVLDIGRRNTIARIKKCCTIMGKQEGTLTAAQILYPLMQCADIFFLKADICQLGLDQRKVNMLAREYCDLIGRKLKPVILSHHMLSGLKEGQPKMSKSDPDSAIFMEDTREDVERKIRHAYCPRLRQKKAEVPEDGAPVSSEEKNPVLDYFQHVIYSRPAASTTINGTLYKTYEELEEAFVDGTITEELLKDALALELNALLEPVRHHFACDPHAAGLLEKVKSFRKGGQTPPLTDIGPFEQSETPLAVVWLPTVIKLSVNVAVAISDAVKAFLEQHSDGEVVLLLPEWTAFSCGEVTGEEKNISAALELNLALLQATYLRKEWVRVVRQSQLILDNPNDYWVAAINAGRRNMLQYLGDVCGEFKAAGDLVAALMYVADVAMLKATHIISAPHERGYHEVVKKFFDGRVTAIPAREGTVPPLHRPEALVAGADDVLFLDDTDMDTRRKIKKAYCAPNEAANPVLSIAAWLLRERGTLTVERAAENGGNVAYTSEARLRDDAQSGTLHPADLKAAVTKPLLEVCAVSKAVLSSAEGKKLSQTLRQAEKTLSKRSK
Kind of assay: Trypanosoma cruzi tyrosyl tRNA synthetase (TcYRS) _High Tyrosine SOP. Further: in the data most compounds retested in dose-response had high values. The format is functional. As to conditions: 30 µM.

In assay [8] the target is T4, Tyrosyl-tRNA synthetase, putative (Trypanosoma cruzi (strain CL Brener)). The assay is described as follows: Trypanosoma cruzi tyrosyl tRNA synthetase (TcYRS) SOP. In kind it is functional. To be noted: 30 µM.
Assay [9] has as its target Chromo domain-containing protein 1 (Saccharomyces cerevisiae (strain ATCC 204508 / S288c) (Baker's yeast)) (UniProt P32657). Kind of assay: ScCHD-1 Enzyme Inhibition Assay. Further: in the data most compounds retested in dose-response had high values. The format is functional. As to conditions: 30 µM.

Sequence of Sialic acid-binding Ig-like lectin 9 (Homo sapiens) (Q9Y336 whole entry): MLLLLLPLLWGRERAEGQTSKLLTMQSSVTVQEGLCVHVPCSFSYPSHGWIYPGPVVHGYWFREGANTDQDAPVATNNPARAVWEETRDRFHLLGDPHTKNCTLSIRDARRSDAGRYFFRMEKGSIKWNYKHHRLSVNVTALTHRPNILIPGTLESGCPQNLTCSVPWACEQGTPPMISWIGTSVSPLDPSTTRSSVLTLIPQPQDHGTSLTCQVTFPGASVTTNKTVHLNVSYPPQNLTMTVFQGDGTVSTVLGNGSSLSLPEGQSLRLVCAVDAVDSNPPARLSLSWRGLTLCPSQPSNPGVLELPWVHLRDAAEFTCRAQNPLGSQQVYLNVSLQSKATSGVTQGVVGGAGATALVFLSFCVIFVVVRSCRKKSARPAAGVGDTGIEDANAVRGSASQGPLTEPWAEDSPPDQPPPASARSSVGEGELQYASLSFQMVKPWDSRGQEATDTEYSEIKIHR
Sequence of Protein translocase subunit SecA (Escherichia coli (strain K12)) (P10408 whole entry): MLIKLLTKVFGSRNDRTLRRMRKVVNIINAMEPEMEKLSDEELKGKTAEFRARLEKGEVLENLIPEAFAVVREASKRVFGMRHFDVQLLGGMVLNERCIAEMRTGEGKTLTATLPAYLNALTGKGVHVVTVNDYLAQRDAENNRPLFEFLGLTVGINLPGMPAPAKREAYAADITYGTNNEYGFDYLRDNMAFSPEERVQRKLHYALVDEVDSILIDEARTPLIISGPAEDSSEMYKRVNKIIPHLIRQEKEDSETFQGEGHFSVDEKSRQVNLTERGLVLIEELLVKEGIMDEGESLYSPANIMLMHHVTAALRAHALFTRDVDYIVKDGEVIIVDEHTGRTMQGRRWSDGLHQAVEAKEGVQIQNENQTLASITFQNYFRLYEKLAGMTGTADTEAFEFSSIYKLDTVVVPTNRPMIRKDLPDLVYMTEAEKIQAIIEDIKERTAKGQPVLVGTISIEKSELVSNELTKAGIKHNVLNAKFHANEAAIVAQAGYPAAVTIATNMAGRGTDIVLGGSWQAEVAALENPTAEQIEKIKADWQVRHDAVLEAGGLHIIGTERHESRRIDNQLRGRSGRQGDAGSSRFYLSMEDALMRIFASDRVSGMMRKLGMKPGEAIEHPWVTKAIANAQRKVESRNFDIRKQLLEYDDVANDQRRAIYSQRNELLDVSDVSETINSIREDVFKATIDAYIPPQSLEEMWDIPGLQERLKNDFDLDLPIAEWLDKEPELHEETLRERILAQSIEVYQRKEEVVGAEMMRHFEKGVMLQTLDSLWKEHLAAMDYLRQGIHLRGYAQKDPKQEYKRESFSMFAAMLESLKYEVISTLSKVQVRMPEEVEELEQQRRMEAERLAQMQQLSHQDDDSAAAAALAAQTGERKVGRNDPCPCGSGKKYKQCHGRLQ
Sequence of Chromo domain-containing protein 1 (Saccharomyces cerevisiae (strain ATCC 204508 / S288c) (Baker's yeast)) (P32657 whole entry, the tested form may be a part): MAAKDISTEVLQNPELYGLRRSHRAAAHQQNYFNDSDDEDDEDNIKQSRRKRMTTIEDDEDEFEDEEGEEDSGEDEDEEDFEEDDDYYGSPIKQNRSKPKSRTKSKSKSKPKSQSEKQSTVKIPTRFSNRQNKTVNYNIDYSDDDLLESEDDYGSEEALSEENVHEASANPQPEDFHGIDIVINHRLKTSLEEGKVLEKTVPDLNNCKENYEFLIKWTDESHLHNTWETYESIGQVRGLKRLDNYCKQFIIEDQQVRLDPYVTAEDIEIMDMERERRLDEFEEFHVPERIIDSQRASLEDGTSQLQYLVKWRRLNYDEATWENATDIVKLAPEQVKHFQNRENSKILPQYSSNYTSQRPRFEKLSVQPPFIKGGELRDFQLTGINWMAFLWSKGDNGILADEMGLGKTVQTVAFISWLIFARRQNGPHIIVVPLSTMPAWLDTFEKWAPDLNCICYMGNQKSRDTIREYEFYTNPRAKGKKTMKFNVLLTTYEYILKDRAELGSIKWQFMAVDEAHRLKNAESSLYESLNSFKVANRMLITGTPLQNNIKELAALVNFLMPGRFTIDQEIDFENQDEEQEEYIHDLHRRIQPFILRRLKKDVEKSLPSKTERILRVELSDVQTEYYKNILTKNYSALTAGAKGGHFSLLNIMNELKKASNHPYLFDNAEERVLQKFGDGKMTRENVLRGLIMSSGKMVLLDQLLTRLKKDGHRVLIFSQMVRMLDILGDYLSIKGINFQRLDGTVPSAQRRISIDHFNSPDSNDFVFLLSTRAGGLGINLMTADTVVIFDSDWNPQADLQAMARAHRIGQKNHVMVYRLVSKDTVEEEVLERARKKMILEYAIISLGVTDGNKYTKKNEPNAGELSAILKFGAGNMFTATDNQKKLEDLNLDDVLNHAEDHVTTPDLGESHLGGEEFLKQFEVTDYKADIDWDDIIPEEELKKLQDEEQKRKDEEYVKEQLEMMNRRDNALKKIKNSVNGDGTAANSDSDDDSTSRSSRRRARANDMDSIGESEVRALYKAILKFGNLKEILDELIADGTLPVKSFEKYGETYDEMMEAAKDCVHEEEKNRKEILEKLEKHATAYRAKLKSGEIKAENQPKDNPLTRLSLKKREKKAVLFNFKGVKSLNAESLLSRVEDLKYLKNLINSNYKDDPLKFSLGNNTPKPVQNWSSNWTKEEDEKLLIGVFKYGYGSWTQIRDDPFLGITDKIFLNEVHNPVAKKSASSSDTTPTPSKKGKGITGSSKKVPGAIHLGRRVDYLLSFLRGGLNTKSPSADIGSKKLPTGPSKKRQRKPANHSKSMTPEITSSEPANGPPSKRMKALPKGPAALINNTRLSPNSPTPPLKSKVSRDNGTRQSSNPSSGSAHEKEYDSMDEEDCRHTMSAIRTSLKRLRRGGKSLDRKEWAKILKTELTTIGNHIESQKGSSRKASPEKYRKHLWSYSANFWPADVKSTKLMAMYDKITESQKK

For the compound `CCC(C)N(C)CCNC(=O)NCc1cccc(-n2cncn2)c1` (stereo unspecified), the Percent Effect in assay [1] is -5.23%; in assay [2] it was 5.41%; in assay [3], -2.01%; in assay [4], 27.3%; with Trypanosoma cruzi it was 4.59%; in assay [5], 0.248%. Further, the Percent Effect in [6] was 9.87%; in the assay listed under Homo sapiens, -1.6%; in [7], 2.15%; in [8], 6.17%; in [9] it was -12.3%.

As for `Cc1nnc(C(C)N2CCN(Cc3ccc4c(c3)OCO4)CC2)o1` (stereo unspecified), the Percent Effect is -8% in [1]; 8.11% in [2]; -13.4% in assay [3]; 7.45% in assay [4]; -4.62% in the assay on Trypanosoma cruzi; -4.01% in assay [5]. The Percent Effect is -0.36% in [6]; 13.3% in the assay listed under Homo sapiens; -0.493% in [7]; -8.64% in [8]; 2.83% in assay [9].

Consider `Cc1cc(C)nc(CCNC(=O)[C@H]2CNC[C@@H](C(=O)N3CCCC3)C2)n1`, for which the Percent Effect in assay [1] was -5%; in assay [2] it was 0%; in assay [3], 2.23%; in assay [4] it was -0.778%; in the assay on Trypanosoma cruzi it was -8.33%; in [5], -5.59%. Moreover, the Percent Effect was 5.91% in [6]; 29.4% in the assay filed under Homo sapiens; 2.08% in [7]; 3.7% in assay [8]; -3.88% in assay [9].

In the case of `O=C(N1CCCC1)N1CCO[C@H]2[C@@H](Oc3ccccn3)CC[C@@H]21`, the Percent Effect was 0.00913% in [1]; 2.67% in assay [2]; 13.9% in [3]; -0.922% in [4]; -4.92% in the assay with Trypanosoma cruzi; 4.43% in [5]. The Percent Effect in assay [6] was -1.85%; in the assay listed under Homo sapiens, 12.7%; in assay [7], 4.25%; in assay [8] it was 3.85%; in [9] it was 1.67%.

For the compound `CCn1c(C)nnc1CN(C)C1CCN(CCn2cccn2)C1` (stereo unspecified), the Percent Effect in assay [1] was -1.14%; in assay [2], 15.6%; in assay [3], 0.0585%; in assay [4], -11.5%; in the assay on Trypanosoma cruzi it was -0.686%; in assay [5], -1.05%. The Percent Effect in assay [6] was 17.9%; in the assay listed under Homo sapiens, 20.6%; in [7], 14.3%; in [8] it was 23.5%; in [9], -17.4%.

Take `CC(C)NC(=O)N1CCc2nc(C(=O)NCc3ccccc3)sc2CC1`: the Percent Effect in assay [1] was -0.812%; in assay [2], 10.8%; in [3] it was 5.95%; in assay [4] it was -6.63%; with Trypanosoma cruzi it was -3.42%; in assay [5], 5.41%. Moreover, the Percent Effect in assay [6] is 18.1%; in the assay listed under Homo sapiens it was 13.3%; in [7] it was 8.65%; in [8], 17.9%; in assay [9], -3.29%.

With `Cc1ccc(=O)n(CC2(O)CCN(Cc3cc(C)c(O)c(C)c3)CC2)n1`, the Percent Effect in [1] was -6.97%; in [2], 23%; in assay [3], -6.19%; in assay [4], 7.09%; in the assay with Trypanosoma cruzi it was 6.52%; in assay [5] it was -2.55%. In addition, the Percent Effect in [6] is 13.3%; in the assay filed under Homo sapiens, -3.64%; in assay [7] it was 2.15%; in assay [8], 14.3%; in assay [9], 45.6%.

In the case of `c1ccc(-c2cnc(CN3CCn4c(nnc4C4CC4)C3)o2)cc1`, the Percent Effect in assay [1] is 3.62%; in [2] it was 13.2%; in assay [3] it was -0.492%; in assay [4], 0.484%; with Trypanosoma cruzi, -0.564%; in assay [5], 6.9%. Further, the Percent Effect was 10% in [6]; 18.2% in the assay listed under Homo sapiens; 6.37% in [7]; 17.1% in [8]; -9.44% in [9].

`COc1ccc(-n2ccc(C(=O)N3CCN(C)CC3C)n2)cc1` (stereo unspecified): the Percent Effect is -5.91% in assay [1]; 10.4% in assay [2]; 5.54% in assay [3]; 7.32% in [4]; 0.374% in the assay with Trypanosoma cruzi; -0.712% in assay [5]. For the same compound, the Percent Effect in assay [6] is -0.676%; in the assay listed under Homo sapiens it was 3.45%; in [7] it was 8.74%; in assay [8], 14.6%; in [9], -5.54%.

On to `CC(Cn1ccnc1)NC(=O)NCCNC(=O)C(C)C` (stereo unspecified), for which the Percent Effect is 2.77% in assay [1]; 23.7% in [2]; -2.17% in [3]; -3.21% in assay [4]; 0.94% in the assay on Trypanosoma cruzi; -4.6% in assay [5]. The Percent Effect is 15.4% in assay [6]; 31.2% in the assay filed under Homo sapiens; 3.43% in assay [7]; 19.5% in [8]; -9.78% in assay [9].

On to `Cc1cccc(COC[C@H]2CC[C@H]3[C@H](CCN3C(=O)CC3CC3)O2)n1`, for which the Percent Effect is -5.92% in [1]; 10.7% in assay [2]; 7.31% in assay [3]; -1.34% in [4]; -1.57% in the assay with Trypanosoma cruzi; 5.36% in assay [5]. In addition, the Percent Effect is 6.96% in assay [6]; 15.9% in the assay listed under Homo sapiens; 7.45% in [7]; 19.2% in [8]; -5.1% in assay [9].
